ERAP1 inh: inhibitors of human ERAP1 aminopeptidase | 0.15% of 340,000 active | recombinant ERAP1, Leu-AMC fluorescence, 60 min | AID 652197 | inhibition, % at 10.7 µM | Q9NZ08;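 active means mean replicate inhibition of at least 30%, or all replicates individually reaching that 30% level; inactive means mean below 30% and not every replicate reaching it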
SIRT5 block: inhibitors of human sirtuin-5 desuccinylase; 1.1% of 330,000 active; Q9NXA8; Purified SirT5, succinyl-peptide AMC, trypsin-coupled fluorescence; inhibition, % at 15 µM; AID 652115; in the data active means inhibition above about 15%
Target sequence (Q9NXA8 whole entry, looked up): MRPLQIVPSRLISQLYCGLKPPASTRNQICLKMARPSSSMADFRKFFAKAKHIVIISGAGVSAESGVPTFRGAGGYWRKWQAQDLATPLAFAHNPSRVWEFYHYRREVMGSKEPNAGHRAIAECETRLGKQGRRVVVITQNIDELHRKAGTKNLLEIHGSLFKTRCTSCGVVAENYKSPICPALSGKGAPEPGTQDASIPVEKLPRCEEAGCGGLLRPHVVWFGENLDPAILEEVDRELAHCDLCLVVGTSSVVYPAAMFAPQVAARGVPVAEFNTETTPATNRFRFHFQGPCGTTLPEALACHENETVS
FGF22 binding: shifts melting point of recombinant human FGF22; Q9HCT0; recombinant FGF22 thermal shift, SYPRO orange fluorescence; percent of sucrose octasulfate shift, DMSO zero; activity (Tm shift, normalised), % at 9.99 µM; 1.5% of 340,000 active;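 active means mean Tm shift, scaled 0 neutral to 100 positive control, at about 1.3% or above, every replicate too, limit read from the data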
GSIS activator: primary screen for activators of insulin secretion dependent on glucose, INS-1E cells, GLuc reporter luminescence; INS-1E GLuc reporter insulin secretion, 2-3 h; activation, % at 16.6 µM; 0.61% of 370,000 active;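 active means lowest replicate activation of at least 40%, so every replicate reaches that level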
Casp6 inh: inhibitors of human caspase-6; AID 686996; inhibition, % at 12.5 µM; purified caspase-6, Z-VEID-R110 cleavage fluorescence; 0.53% of 350,000 active; P55212;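 active means mean inhibition across replicates at least about 35%, with every replicate also reaching that limit, limit read from the data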
Target sequence (P55212 24-179 limits assumed): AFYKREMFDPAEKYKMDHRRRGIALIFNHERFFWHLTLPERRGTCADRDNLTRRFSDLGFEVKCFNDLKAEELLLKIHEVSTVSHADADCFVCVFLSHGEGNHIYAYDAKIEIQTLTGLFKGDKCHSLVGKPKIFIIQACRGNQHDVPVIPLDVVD
Target sequence (P55212 194-293 limits assumed): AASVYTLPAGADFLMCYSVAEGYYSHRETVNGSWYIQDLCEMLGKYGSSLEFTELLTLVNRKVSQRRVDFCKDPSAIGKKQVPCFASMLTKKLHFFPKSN
Hits are given with their value; . = inactive; / = not tested or not shown. A selection: hits, their analogues and other compounds. The true share with any hit is near 3.3%.

SMILES	ERAP1 inh	SIRT5 block	FGF22 binding	GSIS activator	Casp6 inh
C[C@@H]1CN([C@H](C)CO)S(=O)(=O)c2ccc(C#Cc3ccc(F)cc3)cc2O[C@@H]1CN(C)C(=O)NC1CCCC1	.	.	.	.	.
CC(=O)N1[C@@H](CO)[C@@H]2c3ccccc3N(S(=O)(=O)c3ccccc3F)C[C@@H]21	.	.	.	.	.
CC(C)N1CCN(Cc2ccc3c(c2)Cc2ccccc2-3)CC1CCO (stereo unspecified)	.	.	43	.	.
S=c1[nH]nc(-c2ccco2)n1/N=C/C=C/c1ccco1	.	/	.	.	70
CCOc1ccccc1CNC(CC)CO (stereo unspecified)	.	.	43	.	.
CCN1[C@@H]2c3ccc(C4=CCCC4)c(=O)n3C[C@H]1[C@H](CO)[C@H]2C(=O)N[C@@H](C)c1ccccc1	.	.	.	.	.
COC(=O)C[C@@H]1CC[C@H](NS(=O)(=O)c2ccc(OC)cc2)[C@H](CO)O1	.	.	.	.	.
S=C(Nc1ccccc1Cl)NC1CCN(Cc2ccccc2)CC1	/	/	/	.	/
Oc1ccc(/C=N/NC(=S)Nc2cccnc2)cc1	/	.	1.5	.	.
COc1ccc2c3c(n(C)c2c1)[C@@H](CO)N(Cc1cccnc1)CC31CCN(Cc2cccnc2)CC1	/	/	/	.	/
COc1ccc(OC)c(S(=O)(=O)NCC(c2cccs2)N2CCc3ccccc3C2)c1 (stereo unspecified)	.	.	.	.	72
COc1ccc(NC(=O)N2CCN(c3ccc([N+](=O)[O-])cc3)CC2)cc1OC	.	.	/	.	/
CC/C(O)=C1\C(=O)CC(c2ccccc2)CC1=NC(C)C (stereo unspecified)	/	/	/	63	/
C[C@H](CO)N1C[C@H](C)[C@@H](CN(C)C(=O)Nc2ccc(F)cc2)Oc2cc(/C=C/c3ccccc3)ccc2S1(=O)=O	.	16	.	.	.
Cc1oc(-c2ccc(Cl)cc2)nc1CN1CCCC(C(=O)N2CCOCC2)C1 (stereo unspecified)	.	22	.	.	.
COC(=O)C1C(O)C(C)C(O)C(C)(O)/C=C\C=C(/C)C(=O)Nc2c(C)c(OC(C)=O)c3c(c2O)C(=O)C(C)=C2OCOC(=C23)/C(C)=C/C(C)(O)C(O)C(C)C1O (stereo unspecified)	.	.	.	.	57
N#CCC(=O)Nc1cc(C(F)(F)F)ccc1N1CCOCC1	.	/	.	.	.
COc1ccc(S(=O)(=O)N2CCC(C(=O)NCc3ccccc3)CC2)cc1OC	.	.	43	.	.
N#Cc1c(Nc2ccc(F)cc2)sc(C(=O)c2ccc(F)cc2)c1N	.	.	.	.	.
CCOC1=C/C(=C/c2c(N)n3nc(CC(=O)N4CCCCC4)sc3nc2=O)C=CC1=O	.	32	.	.	.
COc1ccc(CCNC(=O)C(=O)c2c(C)[nH]c3ccccc23)cc1	.	.	.	/	.
COc1ccc(C(=O)N2C[C@@H]3[C@H](c4ccccc42)[C@H](CO)N3C(=O)Cc2ccccn2)cc1	.	.	.	.	.
C[C@@H]1CN([C@H](C)CO)C(=O)c2cc(/C=C/c3ccccc3)cnc2O[C@@H]1CN(C)S(=O)(=O)c1cccs1	.	.	.	.	.
CCOCCn1c(N2CCN(c3ccccc3)CC2)nc2c1c(=O)[nH]c(=O)n2C	.	.	43	.	.
NC1=NC(=O)/C(=C\c2ccco2)S1	.	.	.	.	63
SMILES	ERAP1 inh	SIRT5 block	FGF22 binding	GSIS activator	Casp6 inh
CO[C@H]1CN(C)C(=O)c2cc(NC(=O)c3cccc(F)c3)ccc2OC[C@H](C)N(CC2CC2)C[C@@H]1C	.	.	.	.	.
C[C@H]1CN([C@@H](C)CO)S(=O)(=O)c2ccc(C#Cc3ccc(F)cc3)cc2O[C@H]1CN(C)C(=O)NC1CCCCC1	.	20	.	.	.
CC(C)NC(=O)NCC[C@@H]1CC[C@H](NS(=O)(=O)c2ccccc2)[C@H](CO)O1	/	/	/	.	/
Cc1nnc(N2C(=O)c3oc4ccccc4c(=O)c3C2c2ccco2)s1 (stereo unspecified)	/	/	.	.	38
CO[C@@H]1CN(C)C(=O)c2ccc(NC(=O)C3CC3)cc2OC[C@H](C)N(CC2CCCC2)C[C@H]1C	.	.	.	.	.
COc1ccccc1NC(=O)N1CCCCN2[C@@H](CO)[C@@H](c3ccc(C#CC4CCCC4)cc3)[C@@H]2C1	.	.	.	55	.
Clc1cccc(Cc2c(-c3cccc(Br)c3)nc3c4ccccc4ccn23)c1	.	/	43.3	.	.
COc1cccc(S(=O)(=O)Nc2ccc3c(c2)[C@H]2C[C@@H](CC(=O)NC4CCCCC4)O[C@H](CO)[C@H]2O3)c1	.	.	.	/	64
COc1ccc(C)cc1Nc1n[n+](-c2ccccc2)c(-c2ccc(C(=O)O)cc2)s1	.	.	44	/	.
C[C@H](CO)N1C[C@H](C)[C@H](CN(C)S(=O)(=O)c2ccc(F)cc2)Oc2c(NC(=O)c3nc4ccccc4s3)cccc2C1=O	.	24	.	.	.
Cc1ccc(S(=O)(=O)Cc2ccc(C(=O)O)o2)cc1	.	.	.	.	52
Cn1c(SCCOc2ccccc2Cl)nnc1-c1ccncc1	.	.	/	.	35
COc1ccccc1S(=O)(=O)N(C)C[C@@H]1Oc2cc(C#CCC(C)C)ccc2S(=O)(=O)N([C@H](C)CO)C[C@H]1C	.	28	.	.	.
C=CCC1=C/C(=C\c2c(N)n3nc(CC(=O)N4CCCC4)sc3nc2=O)C=C(OC)C1=O	.	20	.	.	.
C[C@H](CO)N1C[C@H](C)[C@@H](CN(C)C(=O)Nc2ccccc2)Oc2ccc(NC(=O)Nc3ccc(F)cc3)cc2C1=O	.	.	.	.	.
O=C(COC(=O)Cc1cccc(C(F)(F)F)c1)NCc1ccco1	.	.	.	.	58
O=C(C[C@@H]1C=C[C@@H](NC(=O)Nc2ccc(C(F)(F)F)cc2)[C@H](CO)O1)NCc1cccc(F)c1	.	.	.	.	.
CCN1CC(=O)N2[C@H](CO)[C@H](c3ccc(Br)cc3)[C@@H]2C1	.	.	/	.	.
O=C(N/N=C/c1cccc(C(F)(F)F)c1)c1ccc(O)cc1	.	.	.	.	.
COc1ccc(/C=C(\C#N)C(=O)NCCc2ccccc2)cc1OCc1ccccc1	.	.	.	.	.
CC(=O)N(c1ccccc1C)C1CCCC1	.	.	.	.	.
CNC(=O)C[C@H]1CC[C@H]2[C@@H](COC[C@@H](O)CN2S(=O)(=O)c2ccc(Oc3ccccc3)cc2)O1	.	.	.	.	.
COc1ccc(/C=C/C(=O)c2ccc(OC)cc2OC)cc1	.	.	.	.	.
CC(C)(C)c1ccc(NC(=O)c2ccccc2)c([N+](=O)[O-])c1	.	.	44	.	.
C[C@H]1CN([C@@H](C)CO)C(=O)c2cccc(NC(=O)C3CCOCC3)c2O[C@H]1CN(C)CC1CCCCC1	.	.	.	.	.
CCOc1ccc(/C=N/n2nnnc2N)cc1OCC	.	.	.	/	.
CC/C(O)=C1\C(=O)CC(c2ccccc2)CC1=NCCC(=O)O (stereo unspecified)	.	.	.	.	.
CC(C)NC(=O)N(C)C[C@H]1OCCCC[C@H](C)Oc2ccc(NS(=O)(=O)c3ccc(F)cc3)cc2C(=O)N([C@@H](C)CO)C[C@H]1C	.	.	.	.	.
O=C(NCCN1CCOCC1)/C(=C\c1ccc(F)cc1)NC(=O)c1ccccc1	.	.	.	.	.
CC[C@@H]1CC2=C(C(=O)OC(C)(C)O2)[C@H](c2ccc(F)cc2)O1	.	.	.	45	.

Source: PubChem (Broad Institute)
